Nrf2 ARE act: activators of Nrf2 (ARE) signaling. AREc32 ARE-luciferase reporter (MCF7-derived line), luminescence, 24 h. 410,000 tested, 0.31% active. Potency, µM (highest dose often 46.1 µM), for inactives: at the highest dose activation, usual class: activators; further: potency means the concentration at half of the fitted maximal effect; % of control where 0% means no effect; nearly all actives have a fitted effect of over 65% in size
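Reporter line AREc32 (ARE-Fluc), seeded overnight in OPTI-MEM with 5% FBS; compound pin-transferred, 24 hr at 37 deg C, 5% CO2; luminescent read-out.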
GRP78 ERSR act: inducers of ER stress response in human glioma cells. 420,000 tested, 0.02% active. Potency, µM, without a hit: at the top dose activation, most hits filed as activators. AID 602332. U87-MG GRP78 promoter luciferase reporter, 16 h; further: potency means the concentration at half of the fitted maximal effect; series mostly up to about 76 µM; % of control where 0% means no effect; nearly all actives have a fitted effect of over 35% in size
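Stably transfected U87-MG human glioma cells carrying a GRP78-based luminescent sensor were seeded at 1000 cells/well, pin-dosed with compounds and incubated 16 h. Luciferase reagent was then added, and end-point luminescence was read after 10 min at room temperature.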
DRD3 agonist: activates the human D3 dopamine receptor; D3R DiscoveRx beta-arrestin cells, luminescence, 90 min; max activation, %; AID 652048; 410,000 tested, 0.58% active; in the data active means max activation above about 30%; further: 0% is about no effect
Target sequence (P35462 whole entry, looked up): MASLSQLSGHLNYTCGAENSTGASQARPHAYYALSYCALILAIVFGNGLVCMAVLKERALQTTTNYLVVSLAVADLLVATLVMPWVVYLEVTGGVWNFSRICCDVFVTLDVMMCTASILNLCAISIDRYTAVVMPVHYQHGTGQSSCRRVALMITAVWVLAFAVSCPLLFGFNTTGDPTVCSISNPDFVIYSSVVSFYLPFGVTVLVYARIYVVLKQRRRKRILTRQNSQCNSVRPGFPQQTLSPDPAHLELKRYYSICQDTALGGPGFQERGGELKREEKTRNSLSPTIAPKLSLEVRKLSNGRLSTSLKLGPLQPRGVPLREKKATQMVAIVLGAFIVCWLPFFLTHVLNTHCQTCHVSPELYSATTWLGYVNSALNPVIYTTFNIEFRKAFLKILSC
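Agonist-mode cell screen: cells plated at 1500/well and incubated overnight at 37 °C, then exposed to library compounds for 90 min at 37 °C. Detection reagent was added for 30–60 min at room temperature, and luminescence was read.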
DRD3 antagonist: antagonists of human D3 dopamine receptor. max response, negative = inhibition, %. D3R cells, DiscoveRx beta-arrestin luminescence, antagonist mode; stronger effect = lower value. 360,000 tested, 2.5% active. P35462; in the data active means max response below about -50%; inconclusive means no clear call, values can overlap the other calls; further: on the % scale 0 is the no-effect control and ±100 the full control effect
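Cells plated overnight at 1500 cells/well, then exposed to library compounds with dopamine controls for 90 minutes at 37 degrees C. DiscoveRx reagent added for 30–60 minutes at room temperature; luminescence read, quantitative HTS format.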
* hit, by the source's call; ? = inconclusive; / = no result given. Only some compounds are listed: those with a hit (about 3% of all), similar ones and a draw of the others. Unless noted, the call rests on the fitted dose curve; in most records, active means well fitted curve in the direction sought with a large enough effect; inconclusive means small, poorly fitted or top-dose-only effect, or another doubt; inactive means no such curve, though single readings can be large; an effect the other way counts as inactive or inconclusive.

SMILES	Nrf2 ARE act	GRP78 ERSR act	DRD3 agonist	DRD3 antagonist
CCC(C)NCCOCCOc1ccccc1-c1ccccc1 (configuration not stated)	0%	1%	-27	-69*
CCS(=O)(=O)N1CCC(C(=O)NCCCN2CCC(Cc3ccccc3)CC2)CC1	0%	-3%	-1	-12
Cc1ccc(C)c(OCCCN2CCc3ccccc3C2)c1	0%	-5%	-12	-89*
Cn1cnc([N+](=O)[O-])c1Sc1nc2ccccc2[nH]1	26%	8%	-20	-54*
COC(=O)C1=C(C(=O)c2ccccc2)C(c2ccc(O)c(OC)c2)n2nnnc2N1 (configuration not stated)	24%	8%	-15	-19
O=C(CCn1c(=O)c2cccn2c2ccccc21)Nc1ccc(F)cc1	?	-1%	-20	-65*
Cc1ccc(SC(C)C(=O)NCc2ccncc2)cc1 (configuration not stated)	-1%	-3%	-7	-59*
O=C(NC1CCCC1)c1cn(C2CCN(Cc3cccc4cccnc34)CC2)nn1	/	-3%	/	/
COCCCN1C(=O)c2[nH]nc(-c3cc(C)ccc3O)c2C1c1ccc(F)cc1 (configuration not stated)	13%	1%	5	/
COc1cc(/C=N/Nc2nc(N3CCCC3)nc(N3CCCC3)n2)ccc1O	0%	-3%	0	34
CCn1c(-c2ccccc2F)nc2cc(NC(C)=O)cc(C(=O)N3CCCC3c3nccs3)c21 (configuration not stated)	/	-5%	/	/
Clc1cccc(NCc2nnc(SCc3ccc(Cl)cc3Cl)o2)c1	6%	-6%	-12	-63*
O=C(/C=C/c1ccccc1Cl)Nc1nc(-c2cccs2)ns1	6.3µM*	2%	12	/
Cc1cc(Cl)c(OCCCSc2nc(C)cc(=O)[nH]2)c(Br)c1	0%	-2%	41*	20
CC(C)Nc1nc(Cl)nc(N(C#N)CN2C(=O)c3ccccc3S2(=O)=O)n1	17%	-3%	-21	-25
COc1ccccc1N1CCN(CCCCN2C(=O)CCC2=O)CC1	/	-4%	/	/
COc1ccc(C(O)c2nc(-c3ccccc3)cs2)cc1 (configuration not stated)	4%	0%	63*	-7
COc1cc2c(cc1O)C(Cc1ccc(O)cc1)NCC2 (configuration not stated)	5%	-2%	-69	-107*
Cc1cccc(CNC(=O)c2sc(=O)n(Cc3c(C)cccc3C)c2C)c1	3%	1%	-10	-90*
Cc1cc(C=Nc2ccc(/C=C/c3ccnc4ccccc34)cc2)ccc1N(C)C	/	-5%	/	/
Cc1cc(NC(=O)c2c(Cl)cnn2C)no1	0%	0%	1	-71*
O=C(NCCCN1CCCCC1)C1CCN(S(=O)(=O)N2CCC3(CC2)OCCO3)CC1	0%	0%	-3	-13
Cc1ccc(C(=O)c2cc([N+](=O)[O-])ccc2N2CCN(C)CC2)cc1	0%	-1%	-22	-19
C=C(CN(C)C)C(=O)c1cc(C)ccc1C	?	-14%	-18	-88*
Cc1cc(C(=O)Nc2ccccc2-c2nc(CNC(=O)c3cscn3)c(C)o2)c(C)o1	/	2%	/	/
SMILES	Nrf2 ARE act	GRP78 ERSR act	DRD3 agonist	DRD3 antagonist
Cc1ccccc1OCCC(=O)Nc1ccc(S(=O)(=O)N(C)C2CCN(C)CC2)cc1	3%	-4%	-28	-61*
O=C(Nc1ccc(-c2nc3ccccc3o2)cc1)c1ccc(N2CCOCC2)c([N+](=O)[O-])c1	2%	-1%	9	17
O=C(O)c1cc(NS(=O)(=O)c2ccc3ccccc3c2)ccc1O	0%	-5%	-22	-108*
CN(C(=O)c1cccc(NC(=O)Cc2cccc(NC(=O)C3CCN(C(=O)CCc4ccccc4)CC3)c2)c1)C1CC1	3%	0%	40*	10
COCCC(=O)N1CCCC(C(=O)c2ccc3c4c(cccc24)CC3)C1 (configuration not stated)	0%	-6%	-6	-12
COc1cc(C(=O)Nc2sc3c(c2C(N)=O)CCC(C)C3)cc(OC)c1OC (configuration not stated)	4%	-1%	0	/
COc1ccc(S(=O)(=O)NCC2CCCN(Cc3ccccc3Cl)C2)cc1 (configuration not stated)	-1%	-8%	-15	-52*
O=C(/C=C/c1cccc(Cl)c1)c1nc2ccccc2[nH]1	?	-15%	-6	-56*
CC(=O)Nc1cc(C(=O)N2CCCC2)ccc1Sc1ccc(Cl)cc1	-1%	-1%	63*	58
COc1ccc(N2Cc3ccccc3C2=O)cc1	0%	-9%	0	-8
Oc1[nH]c(N=C2N=c3ccccc3=N2)c2ccccc12	5.6µM*	10%	4	12
CC(=O)Nc1ccc(Oc2ccccc2)cc1	0%	7%	-1	4
C=CCC[C@H](Cc1ccc(F)cc1)C(=O)OC[C@H](Cc1c[nH]c2ccccc12)NC(=O)[C@@H](CC=C)CC(=O)N[C@@H](CO)Cc1ccccc1	-3%	-8%	9	-10
CC(COc1ccccc1)N1CCC(CO)(Cc2ccccc2)CC1 (configuration not stated)	1%	-3%	-9	-89*
Nc1nnc(-c2cccc([N+](=O)[O-])c2)o1	0%	7%	1	-23
C/C=C(\C)CN1CCN(c2ccc(C)cc2)CC1	0%	-3%	-16	-79*
O=S(=O)(c1cccc2ccccc12)N1CCCCC1	1%	1%	4	16
CCn1ccc2cc(S(=O)(=O)N3CCC(C(=O)NCc4ccc(F)cc4)CC3)ccc21	3%	-2%	6	/
CCS(=O)(=O)N1CCc2cc(C(=O)Nc3ccc(OC)cc3OC)ccc21	-1%	-1%	0	/
Clc1ccc(CSc2nc3ncccc3[nH]2)cc1	2%	-1%	-2	/
Cc1cc(C)c(C2C(C#N)=C(N)Oc3n[nH]c(C)c32)cc1CN1CCCC1 (configuration not stated)	2%	1%	-31	-112*
COc1cccc(C2NC(=O)c3n[nH]c(-c4cccs4)c32)c1 (configuration not stated)	3%	-4%	5	/
COc1ccccc1CNC(=O)c1cnn(-c2nccc(-c3cccs3)n2)c1C	/	-2%	/	/
Cc1c(N=NC2=C(O)CC(C)(C)CC2=O)c(=O)n(-c2ccccc2)n1C	0%	-4%	-45	-63*

Assay outcomes as filed in PubChem.
